Experimental data taken from PubChem BioAssay AID2685 (National Center for Advancing Translational Sciences (NCATS), 2010).
Out of some 320,000 compounds screened, about 2,100 (0.66%) were called active. Another 53% or so got no clear call; they are omitted. Calls follow the shape of the dose curve; as a rule, active = well fitted inhibition curve with a large enough effect in the signal ratio, with a control signal flat (not every such curve was filed as active); inconclusive = small, poorly fitted or top-dose-only effect, or effect the other way, or a change in a side signal; inactive = flat fitted curve, though single readings scatter; the % refers to the signal ratio. For the sample, actives were picked, then their nearest neighbours and some compounds at random.

Experiment: qHTS Assay for Lipid Storage Modulators in Drosophila S3 Cells;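 as to cell number change: cells counted by Cell Tracker Red CMTPX staining in the red channel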; as to lipid storage change, negative = inhibition: % is scaled to controls: 0 for no effect and ±100 for the full control effect
Conditions: BODIPY lipid droplet fluorescence, 18-24 h, cells fed with added oleic acid; cell number change: measured here: cell count max response; series mostly up to 46.1 µM; lipid storage change, negative = inhibition: at the top concentration
In short: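 Laser-scanning cytometry quantifies lipid droplet accumulation (500–530 nm total intensity; droplet/cell object ratio) in oleic acid-fed (400 uM added) Drosophila S3 cells treated with a concentration series. 20 uM Triacsin C defined 100% inhibition.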
Potency is read from the fitted curve at half-maximal effect.

Row | SMILES | outcome | cell number change [%] | Potency | lipid storage change, negative = inhibition
1 | OC(c1ccccc1)(c1ccccc1)C1CCNCC1 | – | – | 25.9 µM (active) | –
2 | c1ccc2c(NC3=NCCS3)cccc2c1 | – | 15.1 | – | 10.9% (inactive)
3 | COc1ccc(CC(C)NCCc2ccc(OC)c(OC)c2)cc1 (configuration not stated) | inactive | 5.07 | – | –
4 | CN1C2CCC1CC(OC(=O)c1ccc(Cl)cc1)C2 (configuration not stated) | – | 1.41 | – | 6.86% (inactive)
5 | CCCCn1c(O)c(C(C)=NCCCN(CC)CC)c(=O)[nH]c1=O | – | -0.0737 | 23.1 µM (active) | –
6 | NC(=O)CSc1nnc([C@@H](N)Cc2c[nH]c3ccccc23)o1 | – | – | – | -10.3% (inactive)
7 | CC1(O)CCN2C(=O)CCc3cccc1c32 (configuration not stated) | – | -14.6 | – | -0.531% (inactive)
8 | COc1ccc(C(=O)OC2C[C@H]3CC[C@H](C2)N3C)cc1OC (some centres not stated) | – | – | – | -1.64% (inactive)
9 | CCOP(=S)(NN(Cc1ccccc1)C(=O)c1ccccc1)OCC | – | -8.12 | 6.51 µM (active) | –
10 | Cc1ccc(N2C(=O)/C(=C/c3ccc(CN(CCC#N)S(C)(=O)=O)o3)C(=O)NC2=S)cc1 | – | 9.59 | – | -8.75% (inactive)
11 | COc1cccc2cc(-c3cc(=O)oc4ccc(OC(=O)N(C)C)cc34)oc12 | – | -3.98 | – | 25.5% (inactive)
12 | CN(C)CCN=Cc1c(O)n(C2CCCCCC2)c(=O)[nH]c1=O | – | 6.67 | – | -7.53% (inactive)
13 | O=C1NC(=O)N(Cc2cccs2)C(=O)/C1=C/c1ccc(N2CCOCC2)cc1 | – | -3.62 | – | -2.73% (inactive)
14 | COc1ccc(OC)c(NP(=O)(Oc2ccc(Cl)cc2)Oc2ccc(Cl)cc2)c1 | – | 16.2 | – | 8.47% (inactive)
15 | CNP1(NC)=NC(C(F)(F)F)=NC(C(F)(F)F)=N1 | – | – | – | -21.3% (inactive)
16 | Cc1ccsc1C(=O)C1CCCN(CCO)C1 (configuration not stated) | – | -5.68 | – | 15.5% (inactive)
17 | O=C(Nc1cccc(Cl)c1)N1C[C@H]2C[C@@H](C1)c1cccc(=O)n1C2 | – | -7.76 | – | 17.1% (inactive)
18 | CN(C)C(=O)Oc1cccc(NC(=O)N2CCOCC2)c1 | inactive | -25 | – | –
19 | COc1cc(/C=C2\C(=O)NC(=O)N(c3ccccc3)C2=O)cc(OC)c1OC | – | – | 0.731 µM (active) | –
20 | N#Cc1c(N2CCNCC2)nc(-c2ccco2)c2c1CCCC2 | – | 11.9 | – | -5.93% (inactive)
21 | CSc1nc(N2CCN(C)CC2)c2ccccc2n1 | – | 12 | – | 2.69% (inactive)
22 | [N-]=[N+]=NCc1cn2cccnc2n1 | – | -11.7 | – | -11.6% (inactive)
23 | CCOC(=O)c1cccc(-[n+]2c(-c3ccccc3)cc(-c3ccccc3)cc2-c2ccccc2)c1 | – | -29.7 | 13 µM (active) | –
24 | CC1(C)C2CC=C(CN3CCOCC3)C1C2 (configuration not stated) | – | 1.35 | – | -7.26% (inactive)
25 | Cc1ccc(CN2C(=O)CN=C(c3ccccc3)c3ccccc32)cc1 | – | 11.7 | 10.3 µM (active) | –

Row | SMILES | outcome | cell number change [%] | Potency | lipid storage change, negative = inhibition
26 | O=C(c1cccc2ccccc12)C1CCCN(Cc2ccon2)C1 (configuration not stated) | – | 0.85 | – | 10.3% (inactive)
27 | COc1ccc(C(=O)C2CCCN(Cc3ccc(C)s3)C2)c(OC)c1 (configuration not stated) | – | -6.83 | – | -12.3% (inactive)
28 | COC(=O)C1=C(c2ccc3ccccc3c2)C[C@@H]2CC[C@H]1N2C(=O)NC1Cc2ccccc2C1 | – | -10.8 | – | 11.9% (inactive)
29 | COc1ccc(C(=O)NC(=S)N2C[C@H]3C[C@H](C2)c2cccc(=O)n2C3)cc1 | – | 23 | – | 14.6% (inactive)
30 | COc1cc(/C=C2\C(=O)NC(=O)N(c3ccc(C)cc3)C2=O)cc(OC)c1O | – | 15 | – | -2.05% (inactive)
31 | CS(=O)(=O)NCc1nnc2n1-c1ccc(Cl)cc1C(c1ccccc1)=NC2 | inactive | 13.6 | – | –
32 | Cc1cc(O)c(CN2CC=C(c3ccccc3)CC2)cc1C(C)C | – | – | 18.4 µM (active) | –
33 | COc1ccc(C(=O)C2CCCN(CCO)C2)c(C)c1 (configuration not stated) | – | -6.32 | 0.82 µM (active) | –
34 | Cc1ccc(-c2cc(-c3ccc(C)cc3)[n+](-c3ccc(C(=O)O)cc3)c(-c3ccc(C)cc3)c2)cc1 | – | 12.1 | – | 8.58% (inactive)
35 | Cc1ccc(N=Cc2c(O)n(C)c(=O)n(C)c2=O)cc1 | inactive | -14 | – | –
36 | C=C(C)CSc1nnc([C@@H](N)Cc2ccccc2)o1 | – | 2.73 | – | 18% (inactive)
37 | COc1ccc(N2C(=O)NC(=O)/C(=C\c3ccccc3[N+](=O)[O-])C2=O)cc1 | – | -0.318 | – | 1.36% (inactive)
38 | FC(F)(F)c1ccc(CNCCc2ccc3c(c2)OCO3)cc1 | inactive | 20.8 | – | –
39 | CCC(=NCc1ccco1)c1c(O)n(-c2ccccc2)c(=O)[nH]c1=O | – | 12.1 | – | 15.4% (inactive)
40 | CCc1ccc(CNCCc2ccc(F)cc2)cc1 | – | -19.7 | – | 0.124% (inactive)
41 | CCCCn1c(O)c(C(CC)=Nc2ccc(C(=O)O)cc2)c(=O)[nH]c1=O | inactive | 5.66 | – | –
42 | COc1ccccc1CNCCc1ccc(F)cc1 | – | -5.32 | – | -8.79% (inactive)
43 | CN1C(=O)C(Cc2cccs2)C(=O)N(C)C1=O | – | 1.68 | – | -6.34% (inactive)
44 | Cn1c(O)c(C=NC2CCN(Cc3ccccc3)CC2)c(=O)[nH]c1=O | – | -0.367 | – | -10% (inactive)
45 | COC(=O)C1=C(c2ccc(-c3ccccc3)c(F)c2)C[C@@H]2CC[C@H]1N2C(=O)NCCOc1ccccc1 | inactive | -7.31 | – | –
46 | COc1ccccc1NC1=NCCS1 | – | -10.9 | 25.9 µM (active) | –
47 | c1ccc(C2CC3CC(c4ccco4)N2O3)cc1 (configuration not stated) | – | 2.08 | – | 6.42% (inactive)
48 | O=P(O)(O)Oc1ccccc1P(=O)(c1ccccc1)c1ccccc1 | – | 13.5 | – | -5.41% (inactive)
49 | CC(=O)O[C@@H]1[C@H]2CC[C@@H]3[C@]1(C[C@@H](OC(C)=O)[C@@]1(O)C([C@@H]4O[C@@H]4C1(C)C)[C@]3(C)O)C[C@@]2(C)O (some centres not stated) | – | -2.47 | – | -9.14% (inactive)
